Compound activity deposited in PubChem BioAssay by The Scripps Research Institute Molecular Screening Center.
Most compounds without a hit are left out; they make up all but 4.1% or so of the library.
DAX1 inh-1 = inhibitors of human orphan nuclear receptor DAX1 (NR0B1) | P51843 | HEK293 Gal4-DAX1 luciferase reporter, luminescence | inhibition, % at 6.75 µM | actives 0.99% (n = 340,000);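 active = inhibition above the mean over all tested compounds plus 3 SD, cut at about 4.2% in these data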;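 note: 0% = DAX1-transfected cells with DMSO and 100% = empty-vector control cells with DMSO; inhibition shows as a rise in luminescence from relieved DAX1 repression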
Target sequence (P51843 207-470 limits assumed): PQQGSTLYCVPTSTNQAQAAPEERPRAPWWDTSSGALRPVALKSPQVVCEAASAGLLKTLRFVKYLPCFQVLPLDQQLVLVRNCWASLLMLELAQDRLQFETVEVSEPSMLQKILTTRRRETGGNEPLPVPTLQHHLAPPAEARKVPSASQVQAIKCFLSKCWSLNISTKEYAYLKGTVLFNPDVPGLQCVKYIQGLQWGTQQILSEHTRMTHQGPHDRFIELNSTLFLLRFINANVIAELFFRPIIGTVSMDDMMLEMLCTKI
hgDAF-12 ag = hgDAF-12 agonism, primary luciferase screen; AID 687014; HEK293 GAL4-hgDAF12 UAS-luciferase reporter, agonist luminescence; normalized to butyrate control; activation, % at 6.8 µM; actives 1.8% (n = 370,000);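 active = activation above a cutoff set at the mean of all screened compounds plus 3 SD, cut at about 10% in these data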;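 note: 0% = DMSO wells and 100% = sodium butyrate wells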
DAX1 inh-2 = blocks DAX1 repression of SF-1 activated StAR promoter; HEK293T StAR-luciferase reporter, SF-1/DAX-1 repression relief; inhibition, % at 6.8 µM; actives 1.1% (n = 370,000);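 active = inhibition above the mean over all tested compounds plus 3 SD, cut at about 3.6% in these data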;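 note: 0% = DAX-1 cells with DMSO and 100% = cells lacking DAX-1 with DMSO; higher inhibition means more luminescence from relief of DAX-1 repression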
hcDAF-12 act = activators of H. contortus DAF-12 nuclear receptor | activation, % at 6.8 µM | HEK293 hcDAF-12 lit1-tk-luc reporter, luminescence; 0% DMSO, 100% Δ7-dafachronic acid | actives 1.4% (n = 370,000);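 active = activation above the mean of all tested compounds plus 3 SD, cut at about 5.5% in these data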;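 note: 100% = response to 3 µM Δ7-dafachronic acid high control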
ssDAF-12 act = S. stercoralis DAF-12 activation, primary screen | HEK293 ssDAF-12/GRIP1 lit1-tk-luc reporter, luminescence; % of 3 µM dafachronic acid response | activation, % at 6.8 µM | actives 1% (n = 370,000);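 active = activation above the mean over all tested compounds plus 3 SD, cut at about 0.9% in these data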;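 note: 0% = DMSO-only wells and 100% = 3 µM delta7-dafachronic acid wells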
DAX1 conf = NR0B1 (human) inhibition, confirmation. shares compounds with DAX1 inh-2. HEK293T StAR-promoter luciferase reporter, SF-1/DAX-1 repression. inhibition, % at 6.8 µM. actives 87% (n = 2,400);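 active = inhibition above the average of every tested compound plus 3 SD, cut at about 3.8% in these data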;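 note: 0% = DAX-1 cells with DMSO and 100% = no DAX-1 control cells with DMSO; active compounds raise luminescence by relieving repression of the StAR reporter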
SF1 mutant ctr = nonselective inhibitor or artifact in SF-1 mutant DAX1 counter-screen. actives 78% (n = 2,400). shares compounds with DAX1 inh-2. HEK293 StAR-luciferase, SF-1 AF2 mutant, luminescence. inhibition, % at 6.8 µM. AID 652136;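 active = inhibition above the mean of all tested compounds plus 3 SD, cut at about 3% in these data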;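 note: 0% = DAX-1 transfected cells with DMSO and 100% = cells without DAX-1 with DMSO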
LXR ag = LXR-beta agonism as hcDAF-12 counter-screen. shares compounds with hcDAF-12 act. 3,400 tested, under 10 active. HEK293 Gal4-LXR tk-luc reporter, luminescence, 24 h; normalized: DMSO 0%, positive control 100%. activation, % at 6.8 µM;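 active = mean percent activation of the reporter above a cutoff set as the average over tested compounds plus their standard deviation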
Target sequence (P55055 whole entry, looked up, the tested form may be a part): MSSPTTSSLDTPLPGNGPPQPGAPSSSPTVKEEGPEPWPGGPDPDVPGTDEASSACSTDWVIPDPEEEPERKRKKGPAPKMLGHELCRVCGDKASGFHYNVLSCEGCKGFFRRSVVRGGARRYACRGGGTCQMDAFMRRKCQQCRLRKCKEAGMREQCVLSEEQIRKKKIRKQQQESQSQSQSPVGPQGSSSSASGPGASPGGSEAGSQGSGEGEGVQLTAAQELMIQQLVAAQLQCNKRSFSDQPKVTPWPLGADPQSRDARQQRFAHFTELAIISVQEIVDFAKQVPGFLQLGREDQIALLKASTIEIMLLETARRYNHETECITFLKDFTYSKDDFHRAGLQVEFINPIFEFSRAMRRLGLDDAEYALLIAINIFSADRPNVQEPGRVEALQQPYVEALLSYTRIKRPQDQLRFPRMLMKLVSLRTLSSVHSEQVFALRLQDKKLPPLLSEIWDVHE
hcDAF12 ag = hcDAF-12 agonism, confirmation assay | HEK293 hcDAF-12 lit1-tk-luc reporter, luminescence; % of Δ7-dafachronic acid response | shares compounds with hcDAF-12 act | activation, % at 6.8 µM | actives 61% (n = 3,400);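 active = mean activation across triplicate tests above the threshold derived from the earlier primary screen, cut at about 5.5% in these data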;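 note: 0% = DMSO only wells and 100% = 3 µM Δ7-dafachronic acid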
hgDAF12 conf = confirmation of H. glycines DAF-12 agonists; actives 80% (n = 3,300); shares compounds with hgDAF-12 ag; activation, % at 6.8 µM; HEK293 GAL4-hgDAF12 luciferase reporter, agonist mode; percent of butyrate response;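 active = mean activation over triplicate wells above the hit cutoff derived from the earlier primary screen, cut at about 11% in these data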;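 note: 0% = DMSO low control and 100% = 2 mM sodium butyrate high control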
LXRb DAF12 ctr = LXR-beta agonism as DAF-12 counter-screen; shares compounds with hgDAF-12 ag; HEK293 Gal4-LXR luciferase reporter, 24 h; activation, % at 6.8 µM; 3,300 tested, under 10 active;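 active = mean activation of the triplicate above a set limit carried over from the primary screen, none filed active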
Numbers without * were called inactive; nt = no result shown.

SMILES	DAX1 inh-1	hgDAF-12 ag	DAX1 inh-2	hcDAF-12 act	ssDAF-12 act	DAX1 conf	SF1 mutant ctr	LXR ag	hcDAF12 ag	hgDAF12 conf	LXRb DAF12 ctr
COc1ccc2nc(NC(=O)CCNC(=O)c3ccco3)sc2c1	1	8	2	5	-1	nt	nt	nt	nt	nt	nt
COc1ccc(C(=O)NNC(=S)Nc2ccccc2)cc1	2	17*	10*	4	0	16*	12*	nt	nt	15*	1
CCOc1ccc(NC(=O)c2ccncc2)cc1	4	0	0	1	-1	nt	nt	nt	nt	nt	nt
CCc1ccccc1NC(=O)C1COc2ccccc2O1 (stereo not drawn)	3	0	1	0	-1	nt	nt	nt	nt	nt	nt
O=c1[nH]c(=O)n(C2CC(O)C(CO)O2)cc1Br (stereo not drawn)	3	15*	11*	6.2*	-1	18*	6.8*	nt	nt	20*	0
CCC(c1ccc(OC)cc1)c1cn(C)c2ccccc12 (stereo not drawn)	nt	0	0	2	-1	nt	nt	nt	nt	nt	nt
Cn1c(C(=O)Nc2ccc3c(c2)OCCO3)cc2sccc21	2	15*	6.9*	9.7*	1.2*	8.8*	6.8*	1	5	18*	1
CN(C)c1ccc(/C=N\NC(=O)c2csnn2)cc1	0	17*	5.0*	6.5*	1.3*	12*	6.1*	nt	nt	19*	1
Cc1nc2ccc(NC(=O)c3ccccc3)cc2c(=O)n1Cc1ccc(F)cc1	-2	-1	-4	-3	-2	nt	nt	nt	nt	nt	nt
O=C(NCc1ccncc1)[C@@H]1CCCN1C(=O)[C@@H]1CCCN1C(=O)c1ccccc1	nt	1	-1	-1	-1	nt	nt	nt	nt	nt	nt
CC(=O)Nc1nc(C2COc3ccccc3O2)cs1 (stereo not drawn)	1	14*	5.8*	6.7*	0	11*	5.1*	1	6.1*	15*	1
CCOC(=O)c1sc2nc3c(cc2c1N)COC(C)(CC)C3 (stereo not drawn)	2	14*	4.8*	9.3*	0	14*	6.0*	2	6.1*	18*	1
Cc1ccc(N/C=C2\CCCCC2=O)nc1	0	7	0	1	-1	nt	nt	nt	nt	nt	nt
C[C@@H]1CCN(C2CC2)S(=O)(=O)c2ccc(N3CC[C@H](O)C3)cc2O1	nt	-2	0	-1	-1	nt	nt	nt	nt	nt	nt
Cc1nc2sc(-c3ccccc3)cc2c(=O)n1N	-2	17*	4.7*	6.7*	0	4.6*	1	1	4	5	1
C/C(=N/NC(=O)c1cccs1)c1ccc(N2CCOCC2)cc1	4	20*	4.7*	6.0*	0	4	2	nt	nt	5	0
COCCCNc1ccn2nc(-c3ccc(Cl)cc3)cc2n1	nt	14*	7.3*	8.0*	0	10*	7.3*	1	6.5*	21*	1
Cc1cccc(-c2cccc3c4c([nH]c23)[C@@H]2C[C@H](N(C)C(=O)Nc3ccccc3)[C@H]([C@H](C)O)C(=O)N2CC4)c1	nt	0	-1	-3	-1	nt	nt	nt	nt	nt	nt
c1coc(-c2cc3nc(NC4CCCCC4)ccn3n2)c1	nt	22*	10*	10*	1.2*	15*	10*	2	12*	19*	1
CN(C)c1ccc2c(=O)c3ccccc3oc2n1	nt	13*	7.8*	7.9*	0	13*	5.9*	1	8.4*	22*	1
COC(=O)[C@]12C[C@H](CC(=O)N3CCSCC3)C(=O)N(Cc3cccc4ccccc34)C1=C[C@H](C(C)(C)C)O[C@@H]2C	nt	3	-1	-2	0	nt	nt	nt	nt	nt	nt
C=C1c2ccccc2NC(=O)N1c1ccc(OC)cc1	1	10	3	0	-1	nt	nt	nt	nt	nt	nt
Cc1cc(C(=O)O[C@@H]2CCC[C@]3(C(=O)N(Cc4ccccc4)c4ccccc43)[C@H]2NC(=O)CCc2ccccc2)no1	nt	1	0	-2	-1	nt	nt	nt	nt	nt	nt
COc1cccc(NC(=O)C(=S)NC2CCCCC2)c1	2	23*	9.2*	7.2*	0	12*	7.9*	2	7.2*	18*	1
O=C(c1cc2cc(Cl)ccc2oc1=O)N1CCOCC1	-1	0	0	-1	-1	nt	nt	nt	nt	nt	nt
SMILES	DAX1 inh-1	hgDAF-12 ag	DAX1 inh-2	hcDAF-12 act	ssDAF-12 act	DAX1 conf	SF1 mutant ctr	LXR ag	hcDAF12 ag	hgDAF12 conf	LXRb DAF12 ctr
O=C(NN1CCCCC1)NN1CCCCC1	nt	0	0	-1	-1	nt	nt	nt	nt	nt	nt
CCC(CO)Nc1cccc2c1S(=O)(=O)N(Cc1cn(Cc3cccc(C(F)(F)F)c3)nn1)Cc1ccccc1O2 (stereo not drawn)	nt	-1	-1	-1	-1	nt	nt	nt	nt	nt	nt
COC(=O)c1ccc(Cn2nnc3ccccc32)cc1	2	0	0	-2	-1	nt	nt	nt	nt	nt	nt
O=C(/C=C/c1ccccc1Cl)Nc1cccc(O)c1	-1	24*	5.8*	10*	0	17*	11*	2	6.5*	20*	1
CCC(=O)Nc1cc(-c2cc3ccccc3oc2=O)ccc1OC	2	14*	5.0*	1	-1	9.3*	6.0*	nt	nt	15*	1
COc1ccc(N2C(=O)c3ccccc3NC2(C)C)cc1	0	28*	7.6*	3	-1	3	1	nt	nt	9	0
CCCCCc1ccc(-c2n[nH]c(=O)c3ccccc23)cc1	nt	10	0	1	-2	nt	nt	nt	nt	nt	nt
O=C(NC1=NCCS1)c1sc2ccccc2c1Cl	1	21*	4.7*	11*	1.1*	12*	7.4*	1	9.7*	15*	1
CC(Cc1ccccc1)NC(=O)c1ccc([N+](=O)[O-])cc1 (stereo not drawn)	3	14*	4.8*	5.7*	1	14*	8.9*	nt	nt	14*	1
CCc1ccc(-c2ccc(SCC(=O)Nc3nnc(C)s3)nn2)cc1	0	21*	6.0*	7.6*	0	10*	7.8*	1	6.0*	16*	1
